Laboratory results from PubChem BioAssay AID1159580 (chemical genetic matrix, 2015).
Where “and” joins values, the source holds several entries; their conditions need not be identical. Equal entries are not always repeated. Among all 5,500 compounds or so, about 2,000 (36%) were called active. Another 18% or so got no clear call; they are omitted. Cut-off read from the data, not from the text of the source: active = normalized growth mostly below about 0.91 (no sharp cut-off); inconclusive = no clear call, values can overlap the other calls; inactive = mostly above about 0.92. The list shows a part of the results.

Experiment: chemical genetic growth profiling, strain panel (AID 1159580);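 note: tested at 20 µM; growth read once vehicle control cultures reached saturation at 30 °C; 1 = growth at the plate median or of vehicle wells; lower values mean less growth of the strain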
Settings: S. cerevisiae deletion strains, growth OD

Measured: normalized growth

C=CCC1(C(C)CCC)C(=O)N=C(S)NC1=O (stereo unspecified)
inactive: locus YAL013W, strain DEP1, hits give low values 0.989 | locus YAL021C, strain ccr4, hits give low values 0.989 | locus YAL026C, strain drs2, hits give low values 1 | locus YAL030W, strain snc1, hits give low values 0.984 | locus YBL061C, strain skt5, hits give low values 0.975 | locus YBR009C, strain hhf1, hits give low values 1.01 | locus YBR021W, strain FUR4, hits give low values 0.982 | locus YBR023C, strain chs3, hits give low values 0.986 | locus YBR171W, strain sec66, hits give low values 0.949 | locus YBR229C, strain ROT2, hits give low values 0.994 | locus YBR231C, strain swc5, hits give low values 0.976 | locus YBR279W, strain paf1, hits give low values 0.998 | locus YCL011C, strain gbp2, hits give low values 0.974 | locus YCL016C, strain dcc1, hits give low values 1 | locus YCL029C, strain bik1, hits give low values 0.981 | locus YCL061C, strain MRC1, hits give low values 0.982 | locus YCL069W, strain vba3, hits give low values 0.99 | locus YCR088W, strain abp1, hits give low values 0.967 | locus YDL005C, strain med2, hits give low values 0.937 | locus YDL035C, strain GPR1, hits give low values 0.985 | locus YDL040C, strain nat1, hits give low values 0.973 | locus YDL074C, strain BRE1, hits give low values 1.06 | locus YDL101C, strain DUN1, hits give low values 0.979 | locus YDL134C, strain PPH21, hits give low values 0.997 | locus YDL185W, strain tfp1, hits give low values 0.958 | locus YDL192W, strain arf1, hits give low values 0.976 | locus YDR001C, strain nth1, hits give low values 0.949 | locus YDR069C, strain doa4, hits give low values 0.949 | locus YDR101C, strain arx1, hits give low values 0.988 | locus YDR137W, strain rgp1, hits give low values 0.919 | locus YDR150W, strain NUM1, hits give low values 0.994 | locus YDR159W, strain sac3, hits give low values 0.952 | locus YDR162C, strain NBP2, hits give low values 1.01 | locus YDR195W, strain ref2 0.885 | locus YDR297W, strain sur2, hits give low values 0.983 | locus YDR318W, strain mcm21, hits give low values 0.986 | locus YDR334W, strain swr1, hits give low values 0.938 | locus YDR335W, strain msn5, hits give low values 0.964 | locus YDR388W, hits give low values 0.986 | locus YDR392W, strain spt3, hits give low values 1.01 | locus YDR502C, strain sam2, hits give low values 1 | locus YEL003W, strain gim4, hits give low values 0.979 | locus YEL037C, strain rad23, hits give low values 0.974 | locus YEL061C, strain CIN8 (second series), hits give low values 0.968 | locus YEL061C, strain CIN8, hits give low values 0.988 | locus YER015W, strain faa2, hits give low values 0.957 | locus YER016W, strain bim1, hits give low values 0.987 | locus YER110C, hits give low values 0.981 | locus YER111C, strain swi4, hits give low values 0.989 | locus YER155C, strain BEM2 (second series), hits give low values 0.928 | locus YER155C, strain BEM2, hits give low values 0.988 | locus YER167W, strain BCK2, hits give low values 0.961 | locus YFR010W, strain ubp6, hits give low values 0.952 | locus YGL078C, strain dbp3, hits give low values 0.986 | locus YGL086W, strain mad1, hits give low values 0.975 | locus YGL167C, strain pmr1, hits give low values 0.962 | locus YGL173C, strain kem1, hits give low values 0.999 | locus YGL227W, strain vid30, hits give low values 0.954 | locus YGL240W, strain doc1, hits give low values 0.944 | locus YGL248W, strain PDE1, hits give low values 1 | locus YGL253W, strain hxk2, hits give low values 0.969 | locus YGR078C, strain PAC10, hits give low values 1.02 | locus YGR135W, strain pre9, hits give low values 1.02 | locus YGR229C, strain SMI1, hits give low values 1.02 | locus YGR252W, strain gcn5, hits give low values 1.03 | locus YHR013C, strain ard1, hits give low values 0.964 | locus YHR027C, strain rpn1, hits give low values 0.977 | locus YHR030C, strain SLT2, hits give low values 0.976 and 0.982 | locus YHR079C, strain IRE1 (second series), hits give low values 0.987 | locus YHR079C, strain IRE1, hits give low values 0.979 | locus YHR094C, strain hxt1, hits give low values 0.968 | locus YHR129C, strain ARP1, hits give low values 1 | locus YHR142W, strain chs7, hits give low values 0.996 | locus YHR200W, strain rpn10, hits give low values 0.965 | locus YIL066C, strain RNR3, hits give low values 0.999 | locus YIL073C, strain SPO22, hits give low values 0.934 | locus YIL125W, strain kgd1, hits give low values 0.982 | locus YIR030C, strain dcg1, hits give low values 0.978 | locus YJL092W, strain hpr5, hits give low values 0.985 | locus YJL095W, strain BCK1 (second series), hits give low values 0.975 | locus YJL095W, strain BCK1, hits give low values 1.07 and 0.994 | locus YJL115W, strain asf1, hits give low values 0.952 | locus YJL129C, strain trk1, hits give low values 0.928 | locus YJL134W, strain LCB3, hits give low values 0.979 | locus YJL154C, strain vps35, hits give low values 0.965 | locus YJL164C, strain tpk1, hits give low values 1.01 | locus YJL166W, strain qcr8, hits give low values 0.969 | locus YJL168C, strain set2, hits give low values 0.983 | locus YJL187C, strain SWE1 (second series), hits give low values 1.01 | locus YJR043C, strain POL32, hits give low values 0.978 | locus YJR066W, strain TOR1, hits give low values 0.959
